TSHR ag – qHTS Assay for Agonists of the Thyroid Stimulating Hormone Receptor. HEK293-CNG-TSHR cells (CNG channel as cAMP sensor), membrane potential dye, cAMP. Thyrotropin receptor (Homo sapiens), P16473. Potency, µM (highest dose often 57.1 µM), for the others: at the top dose activation, actives largely listed as activators. 73,000 tested, 0.48% active; active means well fitted activation curve with a large enough effect in the main read-out, with a control signal flat, not every such curve was filed as active; inconclusive means small, poorly fitted or top-dose-only effect, or a change in a side signal; inactive means no such curve, though single readings can be large or run the other way; % of control where 0% means no effect;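 further: the control signal comes from parental cells without the receptor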
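cAMP rise detected as CNG-channel membrane depolarization by fluorescent dye (emission 590 nm), 30 min after compound, following 60 min dye loading containing 100 uM RO 20-1724 at room temperature. Cells: TSHR/CNG HEK 293, with parental CNG HEK 293 as control.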
15-hLO inh – qHTS Assay for Inhibitors of 15-hLO (15-human lipoxygenase). AID 887, 2007. purified 15hLO-1, xylenol orange hydroperoxide absorbance. 74,000 tested, 1.4% active. Potency, µM (series often up to 57.1 µM), inactives show top-dose activity change, negative = inhibition, actives largely listed as inhibitors. Polyunsaturated fatty acid lipoxygenase ALOX15 (Homo sapiens), P16050; further: on the % scale 0 is the no-effect control and ±100 the full control effect; nearly all actives have a fitted effect of over 55% in size
Target sequence (P16050 whole entry, looked up): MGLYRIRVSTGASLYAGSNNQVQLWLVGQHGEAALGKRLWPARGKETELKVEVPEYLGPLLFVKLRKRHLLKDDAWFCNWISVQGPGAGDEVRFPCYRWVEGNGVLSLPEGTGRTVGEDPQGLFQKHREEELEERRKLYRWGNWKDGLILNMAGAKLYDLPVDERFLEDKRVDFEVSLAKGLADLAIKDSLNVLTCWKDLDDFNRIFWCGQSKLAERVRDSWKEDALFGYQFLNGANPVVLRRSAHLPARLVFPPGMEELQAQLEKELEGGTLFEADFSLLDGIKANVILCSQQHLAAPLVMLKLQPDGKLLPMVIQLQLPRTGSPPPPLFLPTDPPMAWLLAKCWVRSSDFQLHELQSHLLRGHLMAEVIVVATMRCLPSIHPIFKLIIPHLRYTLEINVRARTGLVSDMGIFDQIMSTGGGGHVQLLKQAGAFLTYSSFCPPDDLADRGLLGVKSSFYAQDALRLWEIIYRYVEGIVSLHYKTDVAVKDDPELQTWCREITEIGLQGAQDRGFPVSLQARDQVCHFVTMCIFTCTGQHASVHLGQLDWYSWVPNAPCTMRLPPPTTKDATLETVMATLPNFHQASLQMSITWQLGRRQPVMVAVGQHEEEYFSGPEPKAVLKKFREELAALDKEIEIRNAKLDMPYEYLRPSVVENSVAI
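40 nM 15hLO-1 + cpd, 15 min RT; start w/ 50 uM AA (final), 6 min RT; stop/detect w/ 200 uM XO + 300 uM Fe(II) in 50 mM H2SO4, 30 min; A573/A405. Buffer 25 mM Hepes pH 7.5, 0.01% Triton X-100. No-enzyme wells as negative control.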
PK Bst – Pyruvate Kinase; purified pyruvate kinase, luminescence ATP production; ribose 5-phosphate activator present at AC10; Potency, µM; 51,000 tested, 1.2% active; in the data active means potency below about 11 µM; inconclusive means mostly about 12 µM to 25 µM;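 the screen sought inhibitors and activators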;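 further: scaled between full activation by ribose 5 phosphate and full inhibition by luteolin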
FLuc inh – qHTS Assay for Inhibitors of Firefly Luciferase | Luciferin 4-monooxygenase (Photinus pyralis), P08659 | purified firefly luciferase, luminescence, 8 min | Potency, µM (titrated, usually from 57.1 µM), for inactives: at the top dose activity change, negative = inhibition, usual class: inhibitors | 72,000 tested, 2.2% active | AID 411, 2009; further: on the % scale 0 is the no-effect control and ±100 the full control effect; nearly all actives have a fitted effect of over 40% in size
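Compounds were tested as concentration series (qHTS) against purified P. pyralis luciferase with luciferin and 10 uM ATP in 50 mM imidazole pH 7.2, 50 mM KCl, 7 mM MgCl2, 0.01% Tween 20, 0.05% BSA. Luminescence was read after 8 min at ambient temperature.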
HEK293 cAMP cs – qHTS Assay for Agonists of the Thyroid Stimulating Hormone Receptor: Activators of Intracellular cAMP Concentrations in Parental HEK 293; 73,000 tested, 2.5% active; Potency, µM (doses to about 57.1 µM), for inactives: top-dose activation, hits mostly activators; parental HEK293 CNG cAMP sensor, membrane potential fluorescence; further: % of control where 0% means no effect; nearly all actives have a fitted effect of over 55% in size
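Parental HEK 293 cells stably expressing a modified CNG channel (no TSHR) report cAMP rise as membrane depolarization. Membrane potential dye with 100 uM RO 20-1724 was loaded for 60 min at room temperature, then compound added for 30 min; fluorescence read at 590 nm.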
Tau fil binding – qHTS Assay for Tau Filament Binding; recombinant tau filaments, thioflavin S fluorescence, 15 h; filaments grown with octadecylsulfate alongside compound; Potency, µM (highest dose often 57.1 µM), for inactives: at the highest dose activity change, negative = inhibition; 71,000 tested, 2% active; Microtubule-associated protein tau (Homo sapiens), P10636;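 further: on the % scale 0 is the no-effect control and ±100 the full control effect; actives lower thioflavin S fluorescence by blocking filaments or displacing dye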
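Quantitative HTS: thioflavine S signal from ODS-induced tau filaments, excited at 450 nm, emission 510 nm. Conditions: 1 uM tau, 30 uM ODS, 15 h at 37 C, pH 7.4.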
* marks the source's active call; other numbers are inactive results; [ ] = another dose, or the depositor's remark. A selection: hits, their analogues and other compounds. The true share with any hit is near 7.8%. Unless noted, the call rests on the fitted dose curve; in most records, active means well fitted curve in the direction sought with a large enough effect; inconclusive means small, poorly fitted or top-dose-only effect, or another doubt; inactive means no such curve, though single readings can be large; an effect the other way counts as inactive or inconclusive. Potency means the concentration at half of the fitted maximal effect.

Screening Cc1ccccc1C(=O)Nc1ccc(Cl)cn1 returned TSHR ag 9%, 15-hLO inh inconclusive, FLuc inh inconclusive, HEK293 cAMP cs 7% and Tau fil binding -2%.
Screening CS(=O)(=O)c1ccc2nc(NC(=O)c3cccs3)sc2c1 returned TSHR ag -7%, 15-hLO inh 2%, PK Bst 2.2*, FLuc inh 1µM*, HEK293 cAMP cs 2% and Tau fil binding 7%.
Oc1cccc(C(=S)N2CCN(Cc3ccccc3)CC2)c1 was read as TSHR ag -17%, 15-hLO inh 13µM*, PK Bst >57, FLuc inh 0%, HEK293 cAMP cs -18% and Tau fil binding -3%.
For O=C(O)CN(CCN(CC(=O)O)CC(=O)O)CC(=O)O.[Cu] the results were TSHR ag -2%[11.4 µM], 15-hLO inh 0%[11.4 µM], FLuc inh 0%[11.4 µM], HEK293 cAMP cs -8%[11.4 µM] and Tau fil binding -6%[11.4 µM].
COc1ccc(CCn2c(-c3ccco3)nc3nc4ccccc4nc32)cc1 was read as TSHR ag 1%, 15-hLO inh -5%, PK Bst >57, FLuc inh -1%, HEK293 cAMP cs -6% and Tau fil binding 13µM*.
For COc1ccccc1CNc1ncncc1-c1ccc(C(=O)N(C)C)cc1 the results were TSHR ag inconclusive, 15-hLO inh inconclusive, FLuc inh 0%[2.29 µM], HEK293 cAMP cs inconclusive and Tau fil binding -6%.
For COc1cccc(C(c2sc3nc(C)nn3c2O)N2CCN(c3ccccc3F)CC2)c1 (stereo not drawn) the results were TSHR ag -2%, 15-hLO inh -10%, FLuc inh 1%, HEK293 cAMP cs 21% and Tau fil binding -14%.
For Cc1ccc(-n2c(SCn3nnc4ccccc4c3=O)nnc2-c2cccnc2)c(C)c1 the results were TSHR ag -3%[11.4 µM], 15-hLO inh -14%, PK Bst >57, FLuc inh -2%, HEK293 cAMP cs 12% and Tau fil binding 16µM*.
For CC(=O)C1=C(C)Nc2cc(C(F)(F)F)ccc2S1 the results were TSHR ag -11%, 15-hLO inh 13µM*, FLuc inh -1%, HEK293 cAMP cs 0% and Tau fil binding 32µM*.
`COC(=O)c1c(C)nn(-c2ccccc2)c1N` gave TSHR ag 0%, 15-hLO inh 5%, FLuc inh -5%, HEK293 cAMP cs 1% and Tau fil binding -11%.
Screening O=C(CSc1nnc(-c2ccc(O)cc2)n1Cc1ccco1)c1cccs1 returned TSHR ag 10µM*, 15-hLO inh inconclusive, PK Bst >57, FLuc inh -1%, HEK293 cAMP cs 27% and Tau fil binding -5%.
`O=C(/C=C/c1ccccc1)c1ccc(O)cc1O` gave 15-hLO inh 20µM*.
For COc1ccc(S(=O)(=O)N2CCC(C(=O)NCCc3ccc4c(c3)OCO4)CC2)cc1 the results were TSHR ag inconclusive, 15-hLO inh -2%, PK Bst >57, FLuc inh 4%, HEK293 cAMP cs inconclusive and Tau fil binding -6%.
Screening CCN1C(=S)SC(=O)C1=C1C=C(C)OC(C)=C1 returned TSHR ag -7%, 15-hLO inh -6%, PK Bst >57, FLuc inh -5%, HEK293 cAMP cs -3%[2.29 µM] and Tau fil binding 3.2µM*.
Screening Cc1nc2cnc(Oc3ccccc3)nc2n(Cc2cccs2)c1=O returned TSHR ag inconclusive, 15-hLO inh -3%, FLuc inh 0%[11.4 µM], HEK293 cAMP cs 16µM* and Tau fil binding -20%.
`CCOC(=O)c1c(C)[nH]c(C(=O)COC(=O)C2CC2C)c1C` (stereo not drawn) gave TSHR ag -1%, 15-hLO inh 6%, PK Bst inactive, FLuc inh 10µM*, HEK293 cAMP cs -4% and Tau fil binding 1%.
Screening NCc1ccc(-c2nc3ccccc3o2)cc1 returned TSHR ag 17%, 15-hLO inh -15%, PK Bst >57, FLuc inh -13%, HEK293 cAMP cs 15% and Tau fil binding 11%.
`C/C(=N/NS(=O)(=O)c1ccc(C)cc1)P(=O)(O)O` gave TSHR ag 3%[11.4 µM], 15-hLO inh -20%[11.4 µM], FLuc inh 3%[11.4 µM], HEK293 cAMP cs 6%[11.4 µM] and Tau fil binding 10%[11.4 µM].
CCOc1ccc(Nc2ncnc3c2cnn3-c2ccccc2)cc1 was read as TSHR ag 0%, 15-hLO inh -2%, FLuc inh 3%, HEK293 cAMP cs -6% and Tau fil binding 33%.
For NC(=O)CCn1nc(-c2ccccc2)c2ccccc2c1=O the results were TSHR ag -8%, 15-hLO inh 2%, PK Bst >57, FLuc inh 2%, HEK293 cAMP cs 7% and Tau fil binding 2%.
CCC/C=C(\CCC)C(NS(=O)(=O)c1ccccc1)c1ccc(C(F)(F)F)cc1 (stereo not drawn) was read as TSHR ag inconclusive, HEK293 cAMP cs inconclusive and Tau fil binding -25%.
Screening C=CCn1c(-c2cccs2)nc2ccccc21 returned 15-hLO inh 0%, PK Bst >57, FLuc inh -5%, HEK293 cAMP cs 20% and Tau fil binding 3%.
Screening CCOc1ccc(-c2nnc(SCc3nnc(-c4ccccc4)o3)n2-c2ccccc2F)cc1 returned TSHR ag inconclusive, 15-hLO inh -11%, PK Bst >57, FLuc inh -1%, HEK293 cAMP cs 13µM* and Tau fil binding 11%.
`O=C(NCc1cccs1)c1cc(-c2ccccc2)on1` gave TSHR ag 1%, 15-hLO inh 3%, PK Bst >57, FLuc inh 1%, HEK293 cAMP cs 0% and Tau fil binding 9%.
